Data: PubChem BioAssay (Tox21)
“And” between values parts separate entries of the source, which are not always exact repeats. Identical values can stand only once. Results filed as inconclusive are left out. A call without a number means that no potency is given here. A structure can be active in one record and inactive in another. The source made the active and inactive calls. Unless noted, the call rests on the fitted dose curve; in most records, active means well fitted curve in the direction sought with a large enough effect in the repeat runs; inconclusive means weak or mixed curves; inactive means no such curve, though single readings can be large; an effect the other way counts as inactive or inconclusive.

What was measured:
[1] = qHTS assay to test for compound auto fluorescence at 535 nm (green) in HEK293 cells (AID 720680)
[2] = qHTS assay to test for compound auto fluorescence at 460 nm (blue) in HEK293 cell free culture (AID 720681)
How it was run: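 Compounds were added to cell-free DMEM with 10% FBS and fluorescence read directly. The blue channel used 405 nm excitation and 460 nm emission, with triamterene as the reference fluorophore.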

[3] = qHTS assay to test for compound auto fluorescence at 535 nm (green) in HEK293 cell free culture (AID 720682)
How it was run: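 Cell-free medium (DMEM, 10% FBS) receives compound or DMSO by pintool. Plate read directly at Ex 485/Em 535 nm. Signal converted to fluorescein equivalency.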

[4] = qHTS assay to test for compound auto fluorescence at 590 nm (red) in HEK293 cell free culture (AID 720683)
How it was run: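 Cell-free wells of DMEM with 10% FBS received compound, and intrinsic fluorescence was read at excitation/emission 540/590 nm. Values expressed as equivalence to Rose Bengal sodium.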

[5] = qHTS assay to test for compound auto fluorescence at 590 nm (red) in HepG2 cell free culture (AID 720684)
How it was run: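 Compound was pinned into wells holding MEM with 10% FBS and no cells, and red fluorescence was read at Ex/Em 540/590 nm. Signal is expressed as auto fluorescence equivalency relative to Rose Bengal sodium.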

[6] = qHTS assay to test for compound auto fluorescence at 460 nm (blue) in HepG2 cell free culture (AID 720685)
How it was run: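 Compound (23 nL) or DMSO pinned into cell-free MEM with 10% FBS; blue fluorescence read at 405/460 nm excitation/emission, expressed as auto-fluorescence equivalency to triamterene.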

[7] = qHTS assay to test for compound auto fluorescence at 535 nm (green) in HepG2 cell free culture (AID 720686)
[8] = qHTS assay to test for compound auto fluorescence at 460 nm (blue) in HepG2 cells (AID 720687)
How it was run: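 HepG2 cells in MEM with 10% FBS, attached overnight at 37 C, were exposed to compound or DMSO for 1 hr at 37 C, 5% CO2. Blue fluorescence was read at 405/460 nm, with triamterene as reference fluorophore.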

[9] = qHTS assay for identifying genotoxic compounds that show differential cytotoxicity against isogenic chicken DT40 cell lines with known DNA damage response pathways - wild type cell line (AID 743012); further: nearly all actives have a fitted effect of over 60% in size; further: potency means the concentration at half of the fitted maximal effect
How it was run: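 Quantitative HTS on parental DT40 cells: 40 h compound treatment at 37 C/5% CO2, with viability then determined by CellTiter-Glo luminescence. Values serve as the DNA repair-proficient reference for differential cytotoxicity.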

[10] = qHTS assay for identifying genotoxic compounds that show differential cytotoxicity against isogenic chicken DT40 cell lines with known DNA damage response pathways - Rev3 mutant cell line (AID 743014); further: nearly all actives have a fitted effect of over 55% in size; further: potency means the concentration at half of the fitted maximal effect
[11] = qHTS assay for identifying genotoxic compounds that show differential cytotoxicity against isogenic chicken DT40 cell lines with known DNA damage response pathways - Rad54/Ku70 mutant cell line (AID 743015); further: nearly all actives have a fitted effect of over 60% in size; further: potency means the concentration at half of the fitted maximal effect
[12] = qHTS assay to identify small molecule antagonists of the androgen receptor (AR) signaling pathway - cell viability counter screen (AID 743033; further: nearly all actives have a fitted effect of over 45% in size)
[13] = qHTS assay to identify small molecule antagonists of the androgen receptor (AR) signaling pathway using the MDA cell line - cell viability counter screen (AID 743041; further: nearly all actives have a fitted effect of over 45% in size)
How it was run: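 MDA-kb2 AR-luc cells (MMTV-luciferase, AR/GR responsive) treated with compounds plus R1881 agonist for 16 h at 37C. CellTiter-Fluor added at 15.5 h; fluorescence read after 30 min in the same wells.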

[14] = biological target: Androgen receptor (Homo sapiens) (UniProt P10275); test: qHTS assay to identify small molecule antagonists of the androgen receptor (AR) signaling pathway using the MDA cell line (AID 743042; further: nearly all actives have a fitted effect of over 55% in size)
Sequence of Androgen receptor (Homo sapiens) (P10275 whole entry, looked up): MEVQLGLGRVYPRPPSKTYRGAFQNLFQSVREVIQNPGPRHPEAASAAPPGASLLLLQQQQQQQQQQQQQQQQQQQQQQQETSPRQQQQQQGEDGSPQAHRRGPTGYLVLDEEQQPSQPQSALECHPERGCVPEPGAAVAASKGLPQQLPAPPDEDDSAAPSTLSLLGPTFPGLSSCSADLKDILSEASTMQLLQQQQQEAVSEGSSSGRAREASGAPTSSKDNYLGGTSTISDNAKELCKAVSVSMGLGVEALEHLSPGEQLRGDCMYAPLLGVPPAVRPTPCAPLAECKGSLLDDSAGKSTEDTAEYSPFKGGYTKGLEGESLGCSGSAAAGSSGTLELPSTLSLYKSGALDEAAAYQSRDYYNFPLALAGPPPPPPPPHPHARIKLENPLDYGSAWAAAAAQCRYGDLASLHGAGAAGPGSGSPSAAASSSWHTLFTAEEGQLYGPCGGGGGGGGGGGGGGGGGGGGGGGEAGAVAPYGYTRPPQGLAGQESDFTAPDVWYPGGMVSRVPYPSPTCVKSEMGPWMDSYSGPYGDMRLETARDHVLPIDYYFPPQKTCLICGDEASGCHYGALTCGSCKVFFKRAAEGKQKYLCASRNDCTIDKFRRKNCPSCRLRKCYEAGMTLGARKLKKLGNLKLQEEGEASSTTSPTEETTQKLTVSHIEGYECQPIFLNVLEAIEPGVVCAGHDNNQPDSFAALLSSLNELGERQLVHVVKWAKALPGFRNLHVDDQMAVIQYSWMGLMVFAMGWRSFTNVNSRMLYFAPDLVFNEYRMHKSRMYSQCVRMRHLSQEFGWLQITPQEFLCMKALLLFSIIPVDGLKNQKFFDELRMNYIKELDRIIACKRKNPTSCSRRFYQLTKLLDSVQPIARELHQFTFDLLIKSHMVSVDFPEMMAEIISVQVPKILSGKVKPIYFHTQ
How it was run: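 MDA-kb2 breast carcinoma cells carrying MMTV-luciferase (AR/GR responsive) were co-treated with compounds and the agonist R1881 for 16 h at 37C. Inhibition read as ONE-Glo luminescence; CellTiter-Fluor fluorescence measured in parallel for cytotoxicity.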

[15] = qHTS assay to identify small molecule antagonists of the thyroid receptor (TR) signaling pathway - cell viability counter screen (AID 743064); further: nearly all actives have a fitted effect of over 50% in size
How it was run: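 GH3.TRE-Luc cells, 4 h pre-plating; cpd + T3 1 nM final; 37 °C 23.5 h; CellTiter-Fluor 30 min; fluorescence read.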

[16] = qHTS assay to identify small molecule antagonists of the thyroid receptor (TR) signaling pathway (AID 743065); further: series mostly up to about 70 µM; nearly all actives have a fitted effect of over 55% in size
How it was run: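 GH3.TRE-Luc rat pituitary cells (two TREs driving luciferase) were dosed with compound, then stimulated with 1 nM T3 (final) for 23.5 h at 37 C. ONE-Glo luminescence was the read-out, with CellTiter-Fluor fluorescence as the cytotoxicity counter-screen.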

[17] = qHTS assay to identify small molecule antagonists of the glucocorticoid receptor (GR) signaling pathway - cell viability counter screen (AID 720693); further: nearly all actives have a fitted effect of over 55% in size
[18] = biological target: Androgen receptor (Homo sapiens) (UniProt P10275); test: qHTS assay to identify small molecule antagonists of the androgen receptor (AR) signaling pathway (AID 743035; active means well fitted inhibition curve with a large enough effect in the signal ratio in the repeat runs, not every such curve was filed as active; the % refers to the signal ratio)
How it was run: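 Cell line: GeneBLAzer AR-UAS-bla GripTite (HEK293). Stimulus: R1881 added after compound. Exposure: 16 h, 37C, 5% CO2. Readout: LiveBLAzer B/G FRET fluorescence after 2 h at room temperature.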

Row | Compound | outcome [1] | outcome [2] | outcome [3] | outcome [4] | outcome [5] | outcome [6] | outcome [7] | outcome [8] | Potency [9] | Potency [10] | Potency [11] | outcome [12] | Potency [13] | Potency [14] | Potency [15] | Potency [16] | Potency [17] | Potency [18]
1 | COc1cc(C=O)ccc1O | inactive | inactive | inactive | inactive | inactive | inactive | inactive | inactive | inactive | inactive | inactive | inactive | inactive | inactive | inactive | inactive | – | –
2 | C=CC(=O)NC(C)(C)CS(=O)(=O)O | inactive | inactive | inactive | inactive | inactive | inactive | inactive | inactive | inactive | inactive | inactive | inactive | inactive | – | inactive | inactive | inactive | –
3 | COc1cc(O)c(C(=O)c2ccccc2)cc1S(=O)(=O)O | inactive | inactive | inactive | inactive | inactive | inactive | inactive | inactive | inactive | inactive | inactive | inactive | inactive | inactive | inactive | inactive | – | inactive
4 | COC(=O)C1CCC(C(=O)OC)CC1 (stereo unspecified) | inactive | inactive | inactive | inactive | inactive | inactive | inactive | inactive | inactive | inactive | inactive | inactive | inactive | – | inactive | inactive | – | –
5 | CC1(C)O[C@@H]2[C@@H](CO[C@@]3(COS(N)(=O)=O)OC(C)(C)O[C@@H]23)O1 | inactive | inactive | inactive | inactive | inactive | inactive | inactive | inactive | inactive | inactive | inactive | inactive | inactive | – | inactive | inactive | inactive | –
6 | Nc1cccc(N)c1 | inactive | inactive | inactive | inactive | inactive | inactive | inactive | inactive | inactive | 17.2 µM (active) and inactive | 61 µM (active) and inactive | inactive | inactive | – | inactive | inactive | inactive | –
7 | O=C1OC(c2ccc(O)cc2)(c2ccc(O)cc2)c2ccccc21 | inactive | inactive | inactive | inactive | inactive | inactive | inactive | inactive | 38.3 µM (active) | 17.1 µM (active) | 27.1 µM (active) | inactive | inactive | inactive | – | – | inactive | –
8 | NC(=O)N1c2ccccc2C=Cc2ccccc21 | inactive | inactive | inactive | inactive | inactive | inactive | inactive | inactive | inactive and 30.6 µM (active) | inactive and 30.6 µM (active) | inactive and 54.5 µM (active) | inactive | inactive | – | inactive | inactive | – | –
